High-throughput results from PubChem.
Sampled rows, rich in hits. Any-hit rate of the full collection: about 4%.
FBA Mtb inh – inhibitors of M. tuberculosis fructose-bisphosphate aldolase; P9WQA3; purified M. tuberculosis FBA, fluorescence read-out; inhibition, % at 1 µM; hit rate 2.3% among 360,000; AID 588726; in the data active = inhibition above about 27%;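 note: 0% = vehicle and 100% = reference inhibitor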
Target sequence (P9WQA3 whole entry, looked up): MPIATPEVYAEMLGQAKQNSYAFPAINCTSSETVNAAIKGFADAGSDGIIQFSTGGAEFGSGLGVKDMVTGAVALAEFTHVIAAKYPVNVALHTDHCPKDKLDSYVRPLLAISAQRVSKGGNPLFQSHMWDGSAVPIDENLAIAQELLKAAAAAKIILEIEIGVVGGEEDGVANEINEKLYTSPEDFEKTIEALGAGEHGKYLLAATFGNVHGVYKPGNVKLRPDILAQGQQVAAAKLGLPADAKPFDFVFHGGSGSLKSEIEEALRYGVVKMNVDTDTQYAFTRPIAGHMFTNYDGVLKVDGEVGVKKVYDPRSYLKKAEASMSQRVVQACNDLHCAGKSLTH
Mtb bLac sens – beta-lactam sensitization of Mtb H37Rv | M. tuberculosis H37Rv growth with meropenem, percent inhibition | hit rate 0.27% among 330,000 | inhibition, % at 25 µM | AID 434955; call rule not given here;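 note: growth measured after seven days incubation then overnight dye step; 0% = bacteria only wells and 100% = bacteria with antibiotic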
RecA intein inh – Mtb RecA intein splicing inhibition; P9WHJ3; cell-free RecA intein splicing, fluorescence; hit rate 0.75% among 290,000; inhibition, % (concentration not given with the values); AID 2221; in the data active = inhibition above about 30%;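 note: 0% = vehicle wells and 100% = reference inhibitor control wells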
Rv3671c protease – Rv3671c (M. tuberculosis) protease inhibition | inhibition, % at 5.96 µM | hit rate 0.048% among 320,000 | AID 2606; in the data active = inhibition above about 38%;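 note: extracellular domain of Rv3671c used as enzyme; 0% = enzyme with DMSO and 100% = no enzyme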
Mtb UGM inh – blocks M. tuberculosis UGM enzyme; P9WIQ1; purified UGM, fluorescence polarization probe displacement; inhibition, % at 10 µM; hit rate 0.06% among 320,000; AID 504406; in the data active = inhibition above about 10%, passing the limit was not always enough
GDH-TPI inh – inhibits GDH-TPI coupling enzymes, artifact for Mtb FBA screen; GDH-TPI coupled enzyme counterscreen, NADH absorbance; hit rate 1.2% among 360,000; inhibition, % at 4.8 µM; AID 588335; in the data active = inhibition above about 30%;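 note: 0% = DMSO wells and 100% = wells lacking the enzyme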
An asterisk follows results filed as active; i = inactive; ? = inconclusive; . = no result shown; + = active, no number.

SMILES	FBA Mtb inh	Mtb bLac sens	RecA intein inh	Rv3671c protease	Mtb UGM inh	GDH-TPI inh
c1ccc2c(c1)ncn2-c1ccc(-c2ccnc3ncnn23)cc1	-1.7	-2.2	-0.5	3.8	.	6.8
CCCc1cc(-n2ccnc2C)n2c(nc3ccccc32)c1C#N	7.2	-10.2	.	17.5	-0.7	4.6
CCC(Cc1ccccc1)NC(=O)CN1C(=O)CSc2ncccc21 (centres undefined)	5.0	-0.6	.	1.2	1.7	-0.5
CC(=O)c1ccc(OCC(=O)N2CCCC2c2ccc3c(c2)OCCCO3)cc1 (centres undefined)	2.6	-3.7	.	3.7	1.8	14.2
Cc1c(NC(=O)C(C)NCC2CCCO2)c(=O)n(-c2ccccc2)n1C (centres undefined)	+	-9.5	0.3	0.6	-0.8	6.8
COc1cccc(-n2c(C)cc(/C=C3\C(=N)N4N=C(CC(=O)N5CCOCC5)SC4=NC3=O)c2C)c1	-1.4	18.1	-9.6	-0.9	-0.1	31.1*
Cc1nc(Nc2ccc(C(=O)O)cc2)sc1-c1ccccc1	-1.7	13.9	-3.1	-11.1	1.3	37.5*
COc1cc2c(cc1OC)C(C)N(C(=O)c1cccs1)CC2 (centres undefined)	-1.1	-6.4	2.3	3.4	-0.8	-5.9
N#Cc1c(NC(=O)COC(=O)c2nccnc2N)sc2c1CCCC2	26.4	-6.2	-2.2	-8.4	1.4	20.7
CCN(CC)CCCNc1oc(-c2cccc(Cl)c2)nc1C#N	134.1*	-11.7	0.2	3.1	2.2	0.3
COc1cc(OC)cc(-c2c(C#Cc3ccsc3)c3cc(-c4ccc5c(c4)OCO5)ccc3n2C)c1	10.5	-1.1	.	-1.9	-0.4	38.6*
CCCCCCCCOc1ccc(C2OC34CCCCC3C(C#N)(C#N)C2(C#N)C(=N)O4)cc1 (centres undefined)	49.8*	-6.6	-414.0	23.7	4.3	-2.2
Nc1ccc(-c2cnc(-c3ccc(N)cc3)nc2)cc1	-5.8	16.4	-0.4	6.5	0.1	67.0*
CCCC1=[N+](CC)CCn2c(C)ccc21	-1.2	-3.5	-0.2	0.2	-1.3	30.6
O=c1oc(-c2ccc(Cl)c(Cl)c2)nn1-c1ccc(C(F)(F)F)cn1	1.4	4.6	0.8	5.7	-0.1	6.6
COc1ccc2cc(C=NS(=O)(=O)c3ccc(C)cc3)n(C)c2c1	0.8	14.1	.	-6.6	1.6	35.5*
COc1ccc(CCNC(=O)C(NS(=O)(=O)c2ccc3c(c2)CCN3C(C)=O)C(C)C)cc1OC (centres undefined)	.	4.4	-2.5	-7.2	-0.6	.
Nc1ccc2ccc3cccc[n+]3c2c1	-5.0	-0.1	i	-16.1	62.5*	10.4
CCCc1cc(NCCCCO)n2c(nc3ccccc32)c1C#N	177.8*	?	-134.4	-6.4	-0.8	6.2
CC(=O)Nc1c(OC(C)=O)ccc2c(C)cc(=O)oc12	+	9.3	-85.2	4.6	-1.4	12.4
CCOc1ccc(N(CC(=O)O)S(=O)(=O)c2cccnc2)cc1	0.2	6.7	0.0	-7.7	-3.7	-3.0
Cc1nn(CC(=O)NN)c(C)c1Br	1.2	-2.8	-1.3	-3.9	0.9	2.3
c1csc(CNc2ncnc3nc[nH]c23)c1	0.0	-5.3	0.5	3.6	-1.1	-9.1
CCOC(=O)c1ccc(-c2c(-c3ccccc3OC)oc3ccccc23)cc1F	28.1*	7.8	.	-3.1	0.3	15.1
O=C(O)c1cccc(-c2ccc(/C=N/Nc3ccc([N+](=O)[O-])cc3)o2)c1	-41.7	53.2	-4.7	5.8	0.9	33.3*
SMILES	FBA Mtb inh	Mtb bLac sens	RecA intein inh	Rv3671c protease	Mtb UGM inh	GDH-TPI inh
CC(=O)Nc1ccc(C2CC(c3ccc(Cl)cc3)=NN2c2ccccc2)cc1 (centres undefined)	26.8	1.4	-16.4	2.8	-1.5	-0.3
Cc1cc(C(=O)N/N=C/C=C/c2ccccc2)n[nH]1	-0.9	-0.5	0.3	2.9	1.4	61.4*
CCOC(=O)c1ccccc1NC(=O)c1cc2sccc2n1C	6.9	19.6	-1.6	-7.0	1.2	31.6*
CCN(CC)Cc1c(O)c(Cl)cc2c(C)cc(=O)oc12	+	.	-152.4	.	.	10.2
C=C(c1ccccc1)c1ccc(N(C)C)cc1	1.8	-0.9	-3.6	-4.4	-1.2	10.0
O=C(Nc1nccs1)c1ccc(-c2ccc([N+](=O)[O-])cc2)o1	0.4	-5.0	6.3	0.9	20.0*	5.1
